rCAG binder – molecules binding r(CAG) RNA repeats. inhibition, % at 3 µM. 370,000 tested, 1.3% active. r(CAG) RNA repeat, TO-PRO-1 dye displacement fluorescence;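 active = inhibition above the plate cutoff, the mean of all test compounds on that plate plus 3 SD, cut at about 35% in these data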;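 also: 0% = DMSO alone and 100% = 100 µM mitoxantrone as full dye displacement; higher means more dye released from RNA so lower well fluorescence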
PRMT1 inh – PRMT1 (human) inhibition, primary screen; inhibition, % at 2.79 µM; 370,000 tested, 1.3% active; recombinant PRMT1, activity-based probe fluorescence polarization;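 active = inhibition above about 21% made by adding two undisclosed values, limit read from the data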
UHRF1 MBD2 ctr – human UHRF1 methylated DNA binding inhibitors. Q96T88. UHRF1 binding to methylated oligo, TR-FRET. inhibition, % at 4.4 µM. 370,000 tested, 0.75% active; in the data active = inhibition above about 21%;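 also: UHRF1 SRA domain binding a hemimethylated CpG hairpin DNA probe; 0% = median of test compound wells and 100% = reference inhibitor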
ABHD5-PLIN5 inh – inhibitors of human ABHD5-perilipin-5 interaction. Split G. princeps luciferase complementation, luminescence, 4 h. inhibition, % at 4 µM. 360,000 tested, 0.78% active;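 active = inhibition above the mean inhibition across every tested compound plus 3 SD, cut at about 22% in these data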;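 also: 0% = DMSO only wells and the 100% control is not disclosed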
Target sequence (Q00G26 whole entry, looked up): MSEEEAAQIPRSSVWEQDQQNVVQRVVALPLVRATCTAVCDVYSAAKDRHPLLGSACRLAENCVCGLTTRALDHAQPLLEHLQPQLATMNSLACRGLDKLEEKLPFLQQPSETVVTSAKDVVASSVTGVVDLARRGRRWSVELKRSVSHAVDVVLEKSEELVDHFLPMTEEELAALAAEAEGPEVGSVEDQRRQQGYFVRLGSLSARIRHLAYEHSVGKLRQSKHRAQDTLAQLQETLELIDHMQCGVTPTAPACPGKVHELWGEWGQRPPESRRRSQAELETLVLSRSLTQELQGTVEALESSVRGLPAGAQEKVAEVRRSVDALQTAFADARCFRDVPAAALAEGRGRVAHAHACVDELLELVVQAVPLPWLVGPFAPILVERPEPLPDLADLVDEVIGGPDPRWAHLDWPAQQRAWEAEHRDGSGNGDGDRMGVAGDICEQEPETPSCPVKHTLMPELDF
Target sequence (Q8WTS1 whole entry, looked up): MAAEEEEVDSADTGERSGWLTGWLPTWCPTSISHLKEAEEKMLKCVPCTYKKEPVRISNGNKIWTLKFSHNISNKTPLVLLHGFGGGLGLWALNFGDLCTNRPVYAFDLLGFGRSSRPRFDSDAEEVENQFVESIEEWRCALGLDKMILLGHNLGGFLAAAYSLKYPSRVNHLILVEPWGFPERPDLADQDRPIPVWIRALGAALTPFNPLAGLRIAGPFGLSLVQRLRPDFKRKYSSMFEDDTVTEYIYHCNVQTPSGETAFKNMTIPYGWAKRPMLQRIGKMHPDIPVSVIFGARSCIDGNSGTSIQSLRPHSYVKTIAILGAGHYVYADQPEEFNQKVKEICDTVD
MBD2 inh – MBD2-methylated oligo binding inhibition | 370,000 tested, 0.31% active | Q9UBB5 | AID 686964 | TR-FRET, MBD2 binding to methylated oligonucleotide | inhibition, % at 4.4 µM; in the data active = inhibition above about 13%
LEDGF integ inh – blocks HIV-1 LEDGF/p75-dependent DNA integration. TR-FRET IN-LEDGF/p75 DNA integration, Eu/Cy5. inhibition, % at 3.7 µM. 370,000 tested, 0.64% active;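 active = inhibition above the screen-wide mean plus 3 SD, cut at about 13% in these data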;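 also: signal is the Cy5 over europium emission ratio at 671 and 618 nm; 0% = plate median of compound wells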
rCAG binder conf – r(CAG) RNA repeat binding, confirmation | shares compounds with rCAG binder | TO-PRO-1 dye displacement fluorescence | inhibition, % at 3 µM | 4,300 tested, 70% active | AID 652065;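 active = inhibition above a per-plate cutoff, the mean inhibition of sample wells plus 3 SD, cut at about 35% in these data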;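 also: loss of TO-PRO-1 fluorescence as compound displaces dye from 1x1 AA loop RNA; 0% = DMSO only wells and 100% = 100 µM mitoxantrone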
DNA CAG counter – counter-screen for rCAG RNA binders: DNA CAG dye complex inhibitors. inhibition, % at 3 µM. shares compounds with rCAG binder. d(CAG) DNA oligo TO-PRO-1 dye displacement, fluorescence. 4,300 tested, 94% active;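 active = inhibition above its plate's cutoff, the mean test-well inhibition plus 3 SD, cut at about 4.8% in these data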;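 also: 0% = DNA dye mix with DMSO and 100% = 100 µM mitoxantrone; hits displace the dye from DNA and so lower well fluorescence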
DNA CAG DR – counter-screen for rCAG binders: inhibitors of DNA CAG TO-PRO-1 complex. shares compounds with rCAG binder. DNA CAG/GTC duplex TO-PRO-1 dye displacement fluorescence. IC50, µM. 250 tested, 20% active. AID 686960; in the data active = IC50 below about 10 µM
* = called active by the depositor; nt = no result given. Compounds with a hit are over-represented: about 4.1% of the library has one in this group of screens.

SMILES | rCAG binder | PRMT1 inh | UHRF1 MBD2 ctr | ABHD5-PLIN5 inh | MBD2 inh | LEDGF integ inh | rCAG binder conf | DNA CAG counter | others
COc1ccccc1CCn1cnc(-c2cccc(Br)c2)c1CC(C)C | 1 | 4 | 1 | nt | 2 | -1 | nt | nt
COC(=O)[C@]12C[C@H](CC(=O)NCCCCc3ccccc3)C(=O)N(CCc3ccc(OC)c(OC)c3)C1=C[C@H](COCc1ccccc1)O[C@@H]2C | 8 | 0 | -1 | nt | -1 | 0 | nt | nt
CCOC(=O)c1ccc(N2C(=O)CC(N3CCC(O)(c4ccc(Br)cc4)CC3)C2=O)cc1 (configuration not stated) | 0 | 8 | 1 | -8 | 1 | 1 | nt | nt
CCN(CC)C(=O)CC[C@H]1CC[C@]2(CCCN(S(=O)(=O)c3ccccc3)C2)O1 | 1 | 1 | -4 | nt | 4 | -1 | nt | nt
N#C/C(=N\Nc1cccc(C(F)(F)F)c1)C(=O)c1csc(-c2cccnc2)n1 | 86* | 0 | -3 | -8 | -8 | -5 | 80* | 49*
C[C@@H](NC(=O)c1ccc(C#Cc2cccc(F)c2)cn1)C(C)(C)O | 1 | -1 | 4 | nt | 3 | -3 | nt | nt
O=C(O)c1ccc(COc2ccccc2/C=C2/NC(=O)N(c3cccc(Cl)c3)C2=O)cc1 | 27 | 1 | 2 | 7 | -1 | 5 | nt | nt
Cc1cc(C(=O)N/N=C/c2cc(Br)cc([N+](=O)[O-])c2O)c2ccccc2n1 | 49* | 6 | -14 | 8 | -9 | -7 | 58* | 20*
COc1ccc(CCNC(=O)C(=O)NCC2OCCN2S(=O)(=O)c2ccc(Cl)cc2)cc1 (configuration not stated) | 4 | 1 | 1 | -2 | 0 | 1 | nt | nt
Cc1ccsc1/C=N/NC(=O)c1cccc(S(=O)(=O)Nc2ccccc2Cl)c1 | 47* | -3 | -1 | -2 | 1 | 0 | 40* | 14*
S=C(NCCCN1CCOCC1)Nc1ccc(Cl)cc1 | -1 | -3 | -4 | -1 | 2 | 1 | nt | nt
O=C(O)c1ccccc1NC(=O)C(Cc1ccccc1)N1C(=O)c2ccccc2C1=O (configuration not stated) | 42* | 3 | 1 | -4 | 1 | 1 | 49* | 12*
Cn1c(SCC(=O)Nc2sccc2C#N)nnc1-c1ccccc1 | 12 | 2 | 2 | 5 | -2 | 1 | nt | nt
Cc1ccc(N2C(=O)CC(N3CCN(c4ccc(F)cc4)CC3)C2=O)c(C)c1 (configuration not stated) | 1 | 7 | 4 | -9 | 1 | 3 | nt | nt
c1coc(-c2nc(N=C3N=c4ccccc4=N3)[nH]c2-c2ccco2)c1 | 39* | 2 | -1 | -3 | -2 | 4 | 26 | 19*
Nc1cc(Nc2ccccc2)c2nonc2c1[N+](=O)[O-] | 4 | -3 | -13 | 3 | -25 | 9 | nt | nt
Cc1ccc(CN2C(=O)S/C(=C\c3ccccc3OCC(=O)O)C2=O)cc1 | 60* | 0 | -4 | 8 | -6 | -1 | 64* | 18*
CC(/C=C/c1ccc(N(C)C)cc1)=N/N=C1/NC(=O)CC(C(=O)Nc2ccc(Cl)cc2)S1 (configuration not stated) | 41* | -2 | -3 | 8 | 1 | -2 | 41* | 14*
O=C(CN1CCOCC1)NNc1c2ccccc2nc2ccccc12 | -1 | -2 | -8 | 6 | -8 | -1 | nt | nt
O=C(O)c1cc(-c2ccc3ccccc3c2)nc2ccc(F)cc12 | 37* | -3 | 0 | -21 | -3 | 0 | 19 | 4
O=C(/C=C/c1ccc([N+](=O)[O-])cc1)Nc1cccc(C(=O)Nc2ccccc2C(=O)O)c1 | 44* | -4 | 0 | 0 | -1 | 4 | 83* | 50*
Oc1ccc(/C=N/N(Cc2ccccc2)c2ccccc2)c(O)c1O | 38* | 8 | -2 | -10 | 0 | 1 | 45* | 25*
CC1=NN(c2cccc(F)c2)C(=O)/C1=C/c1ccc(N(C)C)cc1 | 1 | 0 | -4 | -2 | -3 | 8 | nt | nt
CC(=O)Nc1nonc1NC(C)=O | 1 | -3 | -1 | 1 | 2 | 0 | nt | nt
CN(C)c1ccc(-c2noc(C3CCN(S(=O)(=O)c4cccc(C(=O)O)c4)CC3)n2)cc1 | 65* | 0 | 1 | 2 | -2 | -3 | 68* | 32*
SMILES | rCAG binder | PRMT1 inh | UHRF1 MBD2 ctr | ABHD5-PLIN5 inh | MBD2 inh | LEDGF integ inh | rCAG binder conf | DNA CAG counter | others
O=C1OC(c2ccc3ccccc3c2O)(c2ccc3ccccc3c2O)c2ccccc21 | 63* | 20 | -3 | -6 | -6 | 5 | 70* | 35*
Cc1ccc(-c2nnc(SCC(=O)Nc3ccc(OCc4ccccc4)cc3)n2-c2ccc(Cl)cc2)cc1 | 6 | -4 | 0 | nt | -2 | 1 | nt | nt
CCC(C)[C@H](NC(=O)[C@H](CC(C)C)NC(=O)OC(C)(C)C)C(=O)N[C@@H](Cc1ccccc1)C(=O)OC (some centres not stated) | 3 | 5 | 2 | nt | 7 | 3 | nt | nt
O=S1(=O)c2ccc(Br)cc2OC[C@@H](c2ccccc2)N1Cc1cn(CCC2OCCCO2)nn1 | 6 | 5 | 0 | nt | 6 | -4 | nt | nt
NS(=O)(=O)c1ccc(Nc2nc3ccccc3nc2NS(=O)(=O)c2cccc([N+](=O)[O-])c2)cc1 | 94* | 5 | -1 | 7 | 2 | -4 | 88* | 62*
O=C(CS(=O)(=O)c1ccccc1)CS(=O)(=O)c1ccccc1 | 53* | -2 | 0 | nt | 2 | 2 | 2 | 1
CC(=O)Nc1sc2c(c1-c1nc3ccccc3s1)CCN(C(C)C)C2 | nt | nt | nt | 2 | nt | nt | nt | nt
COc1cc(C2Nc3cccc4cccc(c34)N2)ccc1O | 53* | 7 | -3 | 2 | 3 | -1 | 48* | 26*
c1nc(NCC2CCCCO2)c2cc(-c3ccc4c(c3)OCO4)ccc2n1 (configuration not stated) | nt | 0 | 0 | nt | 4 | -2 | nt | nt
COC(=O)[C@]12C[C@H](CC(=O)NCCc3ccccc3OC)C(=O)N(Cc3ccc(Cl)cc3Cl)C1=C[C@H](COCc1ccccc1)O[C@@H]2C | 11 | -1 | 1 | nt | 3 | -1 | nt | nt
COc1ccc(OC)c(S(=O)(=O)NCC2CCN(C(=O)C(=O)c3cc4ccccc4o3)CC2)c1 | 6 | 1 | -2 | nt | -4 | -5 | nt | nt

Compound activity: PubChem, The Scripps Research Institute Molecular Screening Center
